We go through nine molecules from ChEMBL document CHEMBL1961873, “Compounds: GSK PKIS; Assays: Nanosyn kinase panel” (2012).

The target in test [1] is Tyrosine-protein kinase Fer (Homo sapiens) (UniProt P16591). Particulars: at 1 µM.
Test [2] addresses Tyrosine-protein kinase Fes/Fps (Homo sapiens) (UniProt P07332). The conditions noted are these: at 0.1 µM.
Test [3] shares this target. Particulars: at 1 µM.
Test [4] addresses Fibroblast growth factor receptor 1 (Homo sapiens) (UniProt P11362). Particulars: at 0.1 µM.
For test [5] the target is unchanged. The conditions noted are these: at 1 µM.
The target in test [6] is Fibroblast growth factor receptor 2 (Homo sapiens) (UniProt P21802). The conditions noted are these: at 0.1 µM.
Sequence of Fibroblast growth factor receptor 2 (Homo sapiens) (P21802 22-821 limits assumed): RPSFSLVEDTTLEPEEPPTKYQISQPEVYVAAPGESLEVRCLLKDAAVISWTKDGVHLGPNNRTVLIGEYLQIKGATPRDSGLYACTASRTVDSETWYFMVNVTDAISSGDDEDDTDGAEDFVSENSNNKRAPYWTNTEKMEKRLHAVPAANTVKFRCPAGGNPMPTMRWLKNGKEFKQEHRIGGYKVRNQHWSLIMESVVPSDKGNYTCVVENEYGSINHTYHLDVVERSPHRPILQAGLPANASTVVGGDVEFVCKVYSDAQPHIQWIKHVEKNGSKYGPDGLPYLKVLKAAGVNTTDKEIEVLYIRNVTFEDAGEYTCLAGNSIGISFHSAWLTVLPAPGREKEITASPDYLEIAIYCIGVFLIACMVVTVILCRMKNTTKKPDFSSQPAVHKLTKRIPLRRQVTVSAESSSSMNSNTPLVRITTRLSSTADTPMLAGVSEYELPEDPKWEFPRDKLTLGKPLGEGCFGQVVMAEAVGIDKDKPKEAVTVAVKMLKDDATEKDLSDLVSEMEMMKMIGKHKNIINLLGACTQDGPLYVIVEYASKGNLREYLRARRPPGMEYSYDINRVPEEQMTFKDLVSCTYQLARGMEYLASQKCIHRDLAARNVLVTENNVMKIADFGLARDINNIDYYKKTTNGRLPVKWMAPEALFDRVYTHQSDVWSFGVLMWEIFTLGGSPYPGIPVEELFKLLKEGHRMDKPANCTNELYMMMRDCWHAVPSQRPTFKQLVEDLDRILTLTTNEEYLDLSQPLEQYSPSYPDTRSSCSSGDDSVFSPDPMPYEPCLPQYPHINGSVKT
Test [7] has the same target. Particulars: at 1 µM.
Test [8] concerns the target Fibroblast growth factor receptor 3 (Homo sapiens) (UniProt P22607). The conditions noted are these: at 0.1 µM.
For test [9] the target is unchanged. Particulars: at 1 µM.
The target in test [10] is Fibroblast growth factor receptor 4 (Homo sapiens) (UniProt P22455). The conditions noted are these: at 0.1 µM.
Sequence of Fibroblast growth factor receptor 4 (Homo sapiens) (P22455 22-802 limits assumed): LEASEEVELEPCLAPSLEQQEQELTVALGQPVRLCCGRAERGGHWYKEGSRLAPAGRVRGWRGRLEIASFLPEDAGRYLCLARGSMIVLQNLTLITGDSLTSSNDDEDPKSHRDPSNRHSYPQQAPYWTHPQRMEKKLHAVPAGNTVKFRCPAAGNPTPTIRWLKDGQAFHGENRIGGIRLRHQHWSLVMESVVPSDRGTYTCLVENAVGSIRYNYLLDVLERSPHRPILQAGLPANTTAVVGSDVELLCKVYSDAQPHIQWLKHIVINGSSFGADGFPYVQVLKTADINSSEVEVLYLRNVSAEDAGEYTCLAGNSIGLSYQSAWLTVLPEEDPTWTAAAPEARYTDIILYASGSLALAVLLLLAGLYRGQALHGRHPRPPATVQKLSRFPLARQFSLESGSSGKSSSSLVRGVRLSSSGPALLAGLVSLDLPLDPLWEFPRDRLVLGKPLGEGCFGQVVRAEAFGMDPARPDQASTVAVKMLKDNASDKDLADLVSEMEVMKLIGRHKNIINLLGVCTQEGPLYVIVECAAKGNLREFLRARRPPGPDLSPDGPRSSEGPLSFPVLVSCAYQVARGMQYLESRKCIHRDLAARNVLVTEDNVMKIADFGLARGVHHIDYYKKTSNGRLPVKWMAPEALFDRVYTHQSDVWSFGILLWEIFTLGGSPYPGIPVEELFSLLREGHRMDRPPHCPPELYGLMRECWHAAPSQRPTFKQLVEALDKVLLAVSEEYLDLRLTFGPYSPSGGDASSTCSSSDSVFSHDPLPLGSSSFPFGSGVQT
For test [11] the target is unchanged. The conditions noted are these: at 1 µM.
Test [12] addresses Tyrosine-protein kinase Fgr (Homo sapiens) (UniProt P09769). The conditions noted are these: at 0.1 µM.
For test [13] the target is unchanged. Particulars: at 1 µM.
Test [14] has as its target Vascular endothelial growth factor receptor 1 (Homo sapiens) (UniProt P17948). Particulars: at 0.1 µM.
Test [15] has the same target. Particulars: at 1 µM.
The target of test [16] is Receptor-type tyrosine-protein kinase FLT3 (Homo sapiens) (UniProt P36888). The conditions noted are these: at 0.1 µM.
Test [17] shares this target. Particulars: at 1 µM.
The subject of test [18] is T1, Receptor-type tyrosine-protein kinase FLT3 (Homo sapiens), P36888 [D835Y].
T1 sequence (whole entry): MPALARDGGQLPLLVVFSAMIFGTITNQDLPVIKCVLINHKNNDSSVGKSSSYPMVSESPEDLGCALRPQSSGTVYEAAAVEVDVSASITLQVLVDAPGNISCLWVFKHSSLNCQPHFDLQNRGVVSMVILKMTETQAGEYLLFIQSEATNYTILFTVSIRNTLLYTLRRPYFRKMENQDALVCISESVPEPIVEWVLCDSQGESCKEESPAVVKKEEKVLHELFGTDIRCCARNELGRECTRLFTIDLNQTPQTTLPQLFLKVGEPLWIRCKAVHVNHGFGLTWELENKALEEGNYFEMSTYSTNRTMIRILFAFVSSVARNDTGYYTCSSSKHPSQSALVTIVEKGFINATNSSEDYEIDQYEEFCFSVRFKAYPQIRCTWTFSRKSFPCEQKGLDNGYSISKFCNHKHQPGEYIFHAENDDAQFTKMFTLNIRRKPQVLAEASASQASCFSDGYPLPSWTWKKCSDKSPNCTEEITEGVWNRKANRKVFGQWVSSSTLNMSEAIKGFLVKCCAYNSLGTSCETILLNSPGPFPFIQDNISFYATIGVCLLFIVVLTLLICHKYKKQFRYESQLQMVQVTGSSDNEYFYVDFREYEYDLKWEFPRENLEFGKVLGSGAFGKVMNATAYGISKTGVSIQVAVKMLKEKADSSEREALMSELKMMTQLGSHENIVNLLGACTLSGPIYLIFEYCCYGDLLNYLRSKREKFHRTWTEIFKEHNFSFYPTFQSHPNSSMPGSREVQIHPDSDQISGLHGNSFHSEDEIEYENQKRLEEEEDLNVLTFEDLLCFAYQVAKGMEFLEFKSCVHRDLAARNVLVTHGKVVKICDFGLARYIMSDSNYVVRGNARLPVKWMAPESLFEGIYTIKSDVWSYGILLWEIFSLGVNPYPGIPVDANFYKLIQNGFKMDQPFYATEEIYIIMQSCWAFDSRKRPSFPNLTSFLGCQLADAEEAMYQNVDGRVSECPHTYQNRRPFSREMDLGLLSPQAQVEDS
The conditions noted are these: at 0.1 µM.

Test [19] has as its target Non-receptor tyrosine-protein kinase TYK2 (Homo sapiens) (UniProt P29597). Particulars: at 1 µM.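 Note: values are mean percent inhibition of TYK2 kinase.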
Test [20] concerns the target T2, Tyrosine-protein kinase receptor TYRO3 (Homo sapiens) (UniProt Q06418).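 Note: reported percentages are averaged inhibition values of TYRO3 kinase activity.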
T2 sequence (whole entry): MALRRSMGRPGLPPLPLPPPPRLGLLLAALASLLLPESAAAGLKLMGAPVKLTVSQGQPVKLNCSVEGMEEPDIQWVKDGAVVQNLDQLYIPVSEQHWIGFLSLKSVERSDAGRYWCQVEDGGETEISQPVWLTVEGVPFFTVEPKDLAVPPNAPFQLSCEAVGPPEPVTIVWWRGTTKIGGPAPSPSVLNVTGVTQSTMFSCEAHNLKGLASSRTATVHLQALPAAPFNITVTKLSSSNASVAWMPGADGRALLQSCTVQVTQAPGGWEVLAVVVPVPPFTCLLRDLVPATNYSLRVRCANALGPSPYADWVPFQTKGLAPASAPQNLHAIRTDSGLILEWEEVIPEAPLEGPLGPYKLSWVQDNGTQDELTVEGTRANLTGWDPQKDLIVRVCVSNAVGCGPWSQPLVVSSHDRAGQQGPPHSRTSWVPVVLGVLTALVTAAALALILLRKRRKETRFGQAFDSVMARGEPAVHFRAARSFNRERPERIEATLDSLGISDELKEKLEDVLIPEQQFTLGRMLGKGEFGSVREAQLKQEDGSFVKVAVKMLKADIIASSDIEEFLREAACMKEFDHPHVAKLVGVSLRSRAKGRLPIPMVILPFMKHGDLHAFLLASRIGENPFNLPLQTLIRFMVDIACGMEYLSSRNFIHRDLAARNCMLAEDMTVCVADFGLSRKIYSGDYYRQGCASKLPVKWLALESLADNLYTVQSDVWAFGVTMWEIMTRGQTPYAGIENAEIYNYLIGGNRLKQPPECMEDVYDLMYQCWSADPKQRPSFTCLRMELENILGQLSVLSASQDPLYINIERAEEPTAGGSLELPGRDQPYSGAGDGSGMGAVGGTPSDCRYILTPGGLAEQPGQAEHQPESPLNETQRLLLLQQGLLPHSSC
The conditions noted are these: at 0.1 µM.

Sequence of Fibroblast growth factor receptor 1 (Homo sapiens) (P11362 22-822 limits assumed): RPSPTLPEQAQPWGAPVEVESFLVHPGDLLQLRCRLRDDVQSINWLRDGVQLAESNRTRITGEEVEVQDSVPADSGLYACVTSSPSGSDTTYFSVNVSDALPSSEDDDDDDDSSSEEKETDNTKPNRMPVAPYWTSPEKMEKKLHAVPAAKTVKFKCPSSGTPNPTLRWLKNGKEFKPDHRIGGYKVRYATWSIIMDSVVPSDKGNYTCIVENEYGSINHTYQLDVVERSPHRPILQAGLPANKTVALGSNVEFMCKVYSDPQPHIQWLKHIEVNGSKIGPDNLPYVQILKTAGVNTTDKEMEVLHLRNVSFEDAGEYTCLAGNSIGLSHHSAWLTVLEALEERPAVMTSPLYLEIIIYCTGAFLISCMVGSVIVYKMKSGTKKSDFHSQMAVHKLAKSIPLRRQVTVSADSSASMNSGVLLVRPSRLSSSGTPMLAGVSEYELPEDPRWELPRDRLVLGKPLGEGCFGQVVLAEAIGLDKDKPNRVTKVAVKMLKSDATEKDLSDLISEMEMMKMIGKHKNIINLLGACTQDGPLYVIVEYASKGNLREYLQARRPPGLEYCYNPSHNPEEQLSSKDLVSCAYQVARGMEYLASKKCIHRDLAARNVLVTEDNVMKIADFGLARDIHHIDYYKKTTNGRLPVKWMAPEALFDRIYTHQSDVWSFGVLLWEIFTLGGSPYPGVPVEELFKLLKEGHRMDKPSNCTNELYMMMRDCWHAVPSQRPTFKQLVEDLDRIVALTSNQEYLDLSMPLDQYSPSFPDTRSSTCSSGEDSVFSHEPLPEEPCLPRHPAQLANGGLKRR
Sequence of Non-receptor tyrosine-protein kinase TYK2 (Homo sapiens) (P29597 whole entry): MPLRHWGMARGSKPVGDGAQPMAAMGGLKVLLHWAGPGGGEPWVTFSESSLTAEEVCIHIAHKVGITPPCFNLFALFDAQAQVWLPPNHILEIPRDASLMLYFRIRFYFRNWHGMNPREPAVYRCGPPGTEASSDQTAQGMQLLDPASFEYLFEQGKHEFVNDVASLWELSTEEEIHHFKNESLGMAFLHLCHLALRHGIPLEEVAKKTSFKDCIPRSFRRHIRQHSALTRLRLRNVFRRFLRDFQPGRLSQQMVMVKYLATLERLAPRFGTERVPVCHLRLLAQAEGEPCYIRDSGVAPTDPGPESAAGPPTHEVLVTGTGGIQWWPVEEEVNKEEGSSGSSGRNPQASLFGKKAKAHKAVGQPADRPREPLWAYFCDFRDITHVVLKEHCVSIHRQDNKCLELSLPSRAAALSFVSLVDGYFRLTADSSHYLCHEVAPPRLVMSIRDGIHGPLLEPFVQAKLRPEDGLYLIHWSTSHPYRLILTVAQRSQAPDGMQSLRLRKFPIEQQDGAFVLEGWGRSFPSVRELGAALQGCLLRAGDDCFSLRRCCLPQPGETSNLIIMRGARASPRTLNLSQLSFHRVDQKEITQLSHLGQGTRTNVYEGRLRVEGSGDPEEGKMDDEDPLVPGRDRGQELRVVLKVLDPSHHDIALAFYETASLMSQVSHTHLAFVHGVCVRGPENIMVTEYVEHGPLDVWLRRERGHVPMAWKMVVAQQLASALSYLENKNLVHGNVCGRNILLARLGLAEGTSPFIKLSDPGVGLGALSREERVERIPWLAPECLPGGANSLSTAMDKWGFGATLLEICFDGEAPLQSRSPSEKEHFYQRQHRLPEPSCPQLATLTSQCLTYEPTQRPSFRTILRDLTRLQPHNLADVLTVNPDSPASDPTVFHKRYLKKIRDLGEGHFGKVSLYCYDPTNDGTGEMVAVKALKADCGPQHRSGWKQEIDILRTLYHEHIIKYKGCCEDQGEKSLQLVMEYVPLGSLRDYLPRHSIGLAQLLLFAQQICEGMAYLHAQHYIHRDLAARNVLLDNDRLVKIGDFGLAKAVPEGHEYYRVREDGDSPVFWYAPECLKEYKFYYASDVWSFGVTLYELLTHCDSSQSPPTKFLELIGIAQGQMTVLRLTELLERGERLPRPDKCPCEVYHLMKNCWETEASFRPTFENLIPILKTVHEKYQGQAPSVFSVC
Sequence of Tyrosine-protein kinase Fgr (Homo sapiens) (P09769 2-529 limits assumed): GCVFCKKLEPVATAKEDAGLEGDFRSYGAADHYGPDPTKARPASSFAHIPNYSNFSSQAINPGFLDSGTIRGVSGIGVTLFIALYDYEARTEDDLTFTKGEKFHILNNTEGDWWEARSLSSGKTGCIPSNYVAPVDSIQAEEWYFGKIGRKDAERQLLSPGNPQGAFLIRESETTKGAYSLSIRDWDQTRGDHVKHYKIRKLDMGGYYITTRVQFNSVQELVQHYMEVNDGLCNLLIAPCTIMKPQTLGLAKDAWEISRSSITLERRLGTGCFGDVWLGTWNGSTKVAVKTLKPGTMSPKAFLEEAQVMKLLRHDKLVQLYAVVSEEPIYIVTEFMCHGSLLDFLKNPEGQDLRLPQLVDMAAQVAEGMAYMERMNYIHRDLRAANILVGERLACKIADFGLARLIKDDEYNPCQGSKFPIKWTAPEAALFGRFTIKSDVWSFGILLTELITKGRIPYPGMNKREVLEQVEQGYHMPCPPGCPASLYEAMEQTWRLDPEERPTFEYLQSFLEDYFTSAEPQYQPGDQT
Sequence of Fibroblast growth factor receptor 3 (Homo sapiens) (P22607 23-806 limits assumed): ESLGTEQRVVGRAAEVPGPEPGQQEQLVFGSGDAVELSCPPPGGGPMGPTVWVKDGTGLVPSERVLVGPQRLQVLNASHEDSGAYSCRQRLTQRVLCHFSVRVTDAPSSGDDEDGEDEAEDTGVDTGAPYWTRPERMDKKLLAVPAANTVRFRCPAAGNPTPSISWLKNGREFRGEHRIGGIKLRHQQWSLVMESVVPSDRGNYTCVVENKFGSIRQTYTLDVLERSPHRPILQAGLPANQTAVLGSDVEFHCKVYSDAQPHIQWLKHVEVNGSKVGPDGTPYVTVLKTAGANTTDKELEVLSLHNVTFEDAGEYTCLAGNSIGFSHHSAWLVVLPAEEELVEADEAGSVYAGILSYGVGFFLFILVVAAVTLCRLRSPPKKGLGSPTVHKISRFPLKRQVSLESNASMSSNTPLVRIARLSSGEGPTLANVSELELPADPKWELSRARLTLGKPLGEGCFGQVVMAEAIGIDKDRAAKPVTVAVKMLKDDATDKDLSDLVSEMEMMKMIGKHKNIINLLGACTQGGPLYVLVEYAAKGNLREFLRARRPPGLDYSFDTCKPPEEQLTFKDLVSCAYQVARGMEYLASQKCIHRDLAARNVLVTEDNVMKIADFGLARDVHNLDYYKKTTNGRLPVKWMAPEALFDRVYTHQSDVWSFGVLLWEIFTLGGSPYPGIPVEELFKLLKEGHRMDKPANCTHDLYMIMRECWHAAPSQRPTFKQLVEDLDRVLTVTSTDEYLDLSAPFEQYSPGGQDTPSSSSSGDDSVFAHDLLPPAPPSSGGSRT

The term inhibition denotes the change of the read-out against control, counted positive when it falls. Turning to `COc1ccc2cc(-c3c(-c4ccncc4)nc(-c4ccc([S+](C)[O-])cc4)n3C)ccc2c1` (centres undefined), the inhibition turned out to be 3.19% in test [1]; 2.73% in test [2]; 3% in test [3]; 0.66% in test [4]; 17% in test [5]; 3.38% in test [6]. The inhibition in [7] is 5.85%; in test [8], 4.62%; in [9], 5.2%; in [10], 0.03%; in test [11], 1.73%; in test [12] it was 1.14%. Besides, the inhibition in test [13] was 6.14%; in test [14], -2.5%; in test [15], -1.05%; in test [16], 1.98%; in test [17], 1.93%; in test [18], -0.4%. For the same molecule, the inhibition in [19] is -4.84%; in test [20], 0.64%.
For the molecule `CS(=O)(=O)CCNCc1nc(-c2ccc3ncnc(Nc4ccc(F)c(Cl)c4)c3c2)cs1`, the inhibition in test [1] was 4.88%; in [2], 0.25%; in [3], -0.06%; in test [4] it was -5.98%; in test [5] it was 1.65%; in [6], 1.9%. The inhibition was 5.07% in test [7]; 2.17% in test [8]; 4.26% in [9]; 2.32% in test [10]; -0.36% in [11]; 5.78% in [12]. The inhibition in test [13] was 10.6%; in [14], 1.98%; in test [15], -0.42%; in test [16] it was -0.6%; in test [17], 0.63%; in test [18], 2.29%. Also, the inhibition in test [19] was -3.18%; in test [20], 0.5%.
Consider `COc1ccc(-c2coc3ncnc(N)c23)cc1`, for which the inhibition in test [1] amounted to 2.33%; in test [2], 4.28%; in test [3] it was 5.04%; in test [4], 3.15%; in test [5], 9.2%; in test [6], 3.85%. Further, the inhibition in [7] was 10.1%; in test [8] it was 6.98%; in test [9], 6.72%; in [10], -5.79%; in test [11], 1.55%; in test [12], 0.55%. Besides, the inhibition in test [13] was 5.25%; in test [14], -1.7%; in test [15], 2.37%; in [16], 2.97%; in test [17], 4.59%; in test [18], 3.34%. The figures for the inhibition in test [19] and in [20] were -3.97% and 2.29%, respectively.
With `CCn1c(-c2nonc2N)nc2c(C#CC(C)(C)O)nc(CN3CCCC3)cc21`, the inhibition in test [1] is 0.06%; in test [2] it was -1.26%; in [3] it was -0.58%; in test [4], -3.25%; in test [5], -2.63%; in [6] it was -0.04%. Also, the inhibition in test [7] was 0.42%; in [8], -2.14%; in test [9], -0.76%; in test [10] it was -0.75%; in test [11], 1.16%; in test [12], -1.03%. For the same molecule, the inhibition in test [13] is 3.81%; in test [14] it was -1.48%; in [15], 3.78%; in test [16] it was -1.67%; in [17] it was -0.42%; in test [18], -4.71%. Besides, the inhibition in test [19] is -0.89%; in test [20] it was 0.06%.
Take `COc1cc(C)c(NC(=O)CN(C)C)cc1Nc1nc(Nc2cccc(F)c2C(N)=O)c2cc[nH]c2n1`: the inhibition in test [1] is 86.8%; in test [2], 76.1%; in [3], 89%; in [4], 0.49%; in test [5], 1.43%; in test [6], 0.12%. Besides, the inhibition in test [7] was 4.39%; in test [8], 2.37%; in test [9] it was 1.03%; in [10], -1.04%; in test [11], 1.48%; in test [12] it was 0.83%. Also, the inhibition in [13] was 2.7%; in test [14], 2.27%; in test [15], 0.42%; in [16] it was 1.69%; in [17], 4.08%; in [18], -5.02%. The inhibition was -1.61% in [19] and 2.82% in test [20].
As for `CC1=C(C(=O)Nc2ccc3[nH]ncc3c2)C(c2ccc(Cl)c(Cl)c2)CC(=O)N1` (centres undefined), the inhibition in test [1] is 1.24%; in test [2] it was 1.63%; in [3], 2.35%; in test [4] it was 0.69%; in test [5], 8.25%; in test [6] it was 0.22%. Besides, the inhibition in test [7] worked out at 20.4%; in [8], 2.17%; in test [9], 14.1%; in test [10], 1.31%; in test [11], 8.43%; in [12], 1.97%. Also, the inhibition in test [13] is 6.08%; in test [14] it was 0.2%; in test [15], 2.26%; in test [16], 1.43%; in test [17], 1.54%; in [18], -2.38%. In addition, the inhibition in test [19] turned out to be 3.29%; in [20], 1.69%.
Consider `N#Cc1c(NC(=O)c2cccc3ccccc23)sc2c1CCCC2`, for which the inhibition in test [1] is 1.93%; in test [2], 2.2%; in [3] it was 2.36%; in [4] it was 0.22%; in test [5], 2.06%; in test [6], 1.68%. In addition, the inhibition in [7] is 4.84%; in test [8], 5.84%; in test [9], 4.55%; in [10], -2.84%; in [11] it was -0.35%; in test [12] it was 1.53%. For the same molecule, the inhibition in test [13] was 5.24%; in test [14], -0.49%; in test [15], 0.41%; in test [16], 2.28%; in test [17], 2.23%; in test [18] it was 3.1%. Further, the inhibition is -3.92% in [19] and 2.98% in [20].
As for `Nc1ncnc2occ(-c3ccc(NC(=O)Nc4cc(C(F)(F)F)cc(C(F)(F)F)c4)cc3)c12`, the inhibition is 22% in test [1]; 1.31% in [2]; 4.84% in test [3]; 9.08% in test [4]; 43.7% in [5]; 23.3% in [6]. Moreover, the inhibition in [7] was determined as 68.8%; in test [8], 10.8%; in [9] it was 52.8%; in [10], 3.02%; in [11], 9.49%; in test [12], 1.01%. The inhibition in test [13] is 15.9%; in test [14] it was 23.4%; in test [15], 73.9%; in [16] it was 19%; in test [17] it was 78.3%; in test [18], 12.8%. For the same molecule, the figures for the inhibition in test [19] and in test [20] were -5.22% and 2.97%, respectively.
`CC(C)=Cc1cccc2c1/C(=N/Nc1ccc(S(N)(=O)=O)cc1)C(=O)N2`: the inhibition is 20.1% in test [1]; 0.31% in test [2]; 2.29% in [3]; -0.4% in [4]; 14.7% in [5]; 3.88% in [6]. In addition, the inhibition in test [7] is 36.8%; in test [8], 3.36%; in test [10], 4.09%; in test [11], 1.59%; in [12] it was 5.76%; in test [13], 25.3%. For the same molecule, the inhibition was determined as 1.39% in [14]; 13.9% in test [15]; 6.79% in [16]; 48.9% in test [17]; 15.6% in [18]; 20.7% in test [19]. Also, the inhibition in test [20] was determined as 2.83%.
